Measured values from PubChem BioAssay (NCI).
“And” between values parts separate entries of the source, which are not always exact repeats. Identical values can stand only once. Compounds without any hit were thinned out: in the full panel of roughly 83,000, 20% have a hit.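 For each line, cells grew in 96-well plates with the test compound present at a single concentration for 48 hours.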 The source made the active and inactive calls. Rule for the calls: active = growth percent below 10; inactive = the rest.

System: MDA-MB-468 breast
Assay: NCI-60 one-dose screen, 48 h (100 = growth as untreated, 0 = no growth, -100 = all killed)
Conditions: 10 µM unless noted

SMILES	growth
Fc1cnc(NC2CC2)nc1-c1cnc2ccc(N3CCOCC3)cn12	-29.6% (active)
CC/C(C)=C(\C)C(=O)O	106% (inactive)
COc1cc(OC)c(C(=O)/C=C/c2cccc(C#N)c2)c(OC)c1	-13.8% (active)
COc1ccc(-c2nc3sccn3c2-c2cc(-c3cc(OC)c(OC)c(OC)c3)on2)cc1	100% (inactive)
COc1ccc(/C=C(\C#N)c2ccccc2)cc1	91.2% (inactive)
COCCCC/C(=N\OCCN)c1ccc(C(F)(F)F)cc1	101% (inactive)
Cc1ccc(NS(=O)(=O)c2ccc(-c3cnc(C4CC4)o3)cc2)cc1C	-25.6% (active)
COc1ccc(-c2nc(N/N=C/c3c[nH]c4ccccc34)nc(N3CCOCC3)c2C#N)cc1	97.8% (inactive)
C[C@]12CCc3nc(Nc4ccccc4)sc3C1=CC[C@@H]1[C@@H]2CC[C@]2(C)/C(=N/NC(N)=S)CC[C@@H]12	14.9% (inactive)
N=C(N)c1ccc(-c2ccc(-c3cccs3)s2)s1	-90.3% (active)
O=C1Nc2ccccc2C1=NC1CCCCC1	102% (inactive)
Cc1ccc(-c2csc(NC(=O)CSc3nc(N)cc(N)n3)n2)cc1	11.6% (inactive)
CCCCn1c(C)nc2ccc(Nc3nc(Cl)nc4nc[nH]c34)cc21	34.6% (inactive)
COc1ccc(C2C=C(c3ccc(Cl)cc3)N=C3SC=CN32)c(Br)c1 (stereo not given)	61% (inactive)
O=C(O)c1cn(C2CC2)c2cc(N3CCN(C(=O)Nc4nc(-c5ccc(Cl)cc5)cs4)CC3)c(F)cc2c1=O	9.76% (active)
COc1cccc(-c2nn(C(C)(C)C)cc2-c2ccnc(NCCCNS(=O)(=O)c3ccc(C)cc3)c2)c1	104% (inactive)
Oc1c(Cl)cc(Cl)c2ccc(CN3CCNCC3)nc12	34.4% (inactive)
COc1ccc(C(=O)c2cc3c(N)c(C(=O)Nc4cccc(Cl)c4)sc3nc2C)cc1	10.5% (inactive)
CCNC(=O)N1CCc2cc(OC)c(OCCc3ccc(OC)nc3)cc2C1c1ccc(OC)cc1C (stereo not given)	26.7% (inactive)
COc1cc(/C=C/C(=O)c2cc(-c3ccc(F)cc3)ccc2O)cc(OC)c1OC	65.6% (inactive)
Cc1ccc(-c2nc3c(N=Nc4ccc(S(N)(=O)=O)cc4)c(N)nn3c(N)c2C#N)cc1	5.87% (active)
Clc1ccc(-c2nc(-c3ccco3)cn3ccnc23)cc1	-5.8% (active)

SMILES	growth
COC(=O)C(C)NS(=O)(=O)/N=C1\NC(=O)NC1=C(Cl)Cl (stereo not given)	91.4% (inactive)
Fc1ccc2[nH]cc(-c3nc(-c4c[nH]c5ncccc45)cs3)c2c1	34.9% (inactive)
C=COC(=O)CCOCC(CC)CCCC (stereo not given)	104% (inactive)
O=C(C(=O)N1CCOCC1)c1ccc(OC2OC(CO)C(O)C(O)C2O)cc1 (stereo not given)	105% (inactive)
NS(=O)(=O)c1cc(C2(O)NC(=O)c3ccccc32)ccc1Cl (stereo not given)	102% (inactive)
COc1ccc(-c2nc3sccn3c2-c2ccnc(NCCCNS(=O)(=O)c3ccc(C)cc3)n2)cc1	37.9% (inactive)
COc1ccc(NC(=O)/C=C/c2ccc(NC(=O)N3CCCC3)cc2)cn1	116% (inactive)
Cc1ccc2c(c1)ncn2-c1ncnc2c1CC(C)c1ccccc1N2C (stereo not given)	38% (inactive)
O=C(O)CSCc1nc2ccccc2[nH]1	118% (inactive)
CCOC(=O)N1CCN(CCCCOc2ccc(C(C)(C)CC)cc2)CC1	92.9% (inactive)
CC[C@]12CN3CCc4c([nH]c5ccccc45)[C@@](C(=O)OC)(c4cc5c(cc4OC)N(C)[C@H]4[C@@](O)(C(=O)OC)[C@H](OC(C)=O)[C@]6(CC)C=CCN7CC[C@]54[C@@H]76)CC(C3)[C@H]1O2 (stereo not given in full)	-12.7% (active)
COc1ccc(C2CC(c3cc(OC)c(OC)c(OC)c3)=NN2)cc1 (stereo not given)	66.6% (inactive)
NC(CSC(c1ccccc1)(c1ccccc1)c1ccc(F)cc1)C(=O)O (stereo not given)	-41% (active)
CN(C1c2ccccc2Oc2ccccc21)S(=O)(=O)c1cc(Cl)ccc1Cl	18.9% (inactive)
O=C(Nc1ccc(OCc2nnc(-c3ccc(Cl)cc3)o2)c(F)c1)Nc1ccc(Cl)c(Cl)c1	43.2% (inactive)
COc1ccc(/C=C/C(=O)c2cc3c(N)c(C(=O)Nc4ccc(OC)cc4)sc3nc2C)cc1	11.6% (inactive)
CCOC(=O)c1cc2c(n1Cc1cc(OC)cc(OC)c1Br)-c1nc(NC(C)=O)sc1CCC2	77.7% (inactive)
CC(C)C[C@H](NC(=O)/C=C/Cn1ccc2ccccc2c1=O)B(O)O	-6.84% (active)
Cc1nc(NC(=O)COc2ccc(/C=C3\Cc4ccc(Cl)cc4C3=O)cc2)sc1C	112% (inactive)
O=C1/C(=C\c2ccc[nH]2)c2ccccc2N1c1ccccc1	0.806% (active)
COc1ccc(S(=O)(=O)NCCCNc2nccc(-c3c(-c4ccc(F)cc4)nc4sccn34)n2)cc1	61.2% (inactive)
CCCCCCCCCCC(C(O)c1ccccc1)N1CCCCC1 (stereo not given)	-21.9% (active)

SMILES	growth
O=C(O)c1nn(-c2ccc(Cl)cc2)nc1N1CCCC1	86% (inactive)
COc1ccc(-c2ccc(-c3ccc(C(=N)N)cn3)o2)cc1	48.7% (inactive)
COc1nc2ccc(C)cc2cc1-c1nc2c(cnn2-c2ccc(Br)cc2)c(=O)[nH]1	29.5% (inactive)
COc1cc(C(=O)/C=C/c2ccc(OCCCCCC[P+](c3ccccc3)(c3ccccc3)c3ccccc3)cc2)cc(OC)c1OC	-58.6% (active)
O=C(NNC(=O)c1ccc([N+](=O)[O-])cc1)c1ccc([N+](=O)[O-])cc1	109% (inactive)
CSc1nc(=S)c2nc(SC)n(-c3ccccc3)c2[nH]1	91.1% (inactive)
COc1ncc(-c2ccc3nccc(C#CCCCCC(=O)NO)c3c2)cc1NS(=O)(=O)c1ccc(F)cc1F	-37.1% (active)
CCOC(=O)c1sc2ncc(-c3ccc(OC)cc3)n2c1C	103% (inactive)
CCCCN1CCN(c2ccc3nc(-c4ccc5nc(-c6ccc(OCC)c(OCC)c6)[nH]c5c4)[nH]c3c2)CC1	-77.8% (active)
CN(C)c1ccc(Nc2c3ccccc3nc3cc(NC(=O)CCN4CCCC4)ccc23)cc1	-74.9% (active)
Cc1cc2c(c(C)c1Cl)C(=O)/C(=C/c1ccco1)O2	-2.58% (active)
O=C1Nc2cc(OC(F)(F)F)ccc2Oc2ccc(-c3ccnc(N4CCNCC4)c3)cc21	-79.4% (active)
CC(/C=N/NC(=O)c1cc(-c2ccco2)[nH]n1)=C\c1ccccc1	117% (inactive)
CS(=O)CC(=N\O)/C(CS(C)=O)=N\O (stereo not given)	104% (inactive)
COc1ccc2c(c1)O/C(=C/c1ccc(OCC(=O)Nc3ccc(S(N)(=O)=O)cc3)cc1)C2=O	86.3% (inactive)
COc1ccc2oc3c4[nH]c5ccccc5c4c4c(c3c2c1)C(=O)N(O)C4=O	104% (inactive)
Cc1ccc(/C=C/CC(=O)Nc2ccc(C(=O)Nc3ccc(F)cc3N)nc2)cn1	4.55% (active)
COc1ccc(CN2CCC(N3CCCC3=O)c3cc(Cl)ccc32)cc1 (stereo not given)	114% (inactive)
CCC(C)(c1ccc(O)c(C)c1)c1ccc(O)c(C)c1	70.1% (inactive)
COc1ccc2c(c1)[n+]([O-])c(C(=O)/C=C/C=C(\Cl)c1cc(OC)c(OC)c(OC)c1)c(C)[n+]2[O-]	62.2% (inactive)
Fc1ccc2nc(-c3ccc(-c4noc(-c5ccc(Cl)cc5)n4)cc3)[nH]c2c1	110% (inactive)
CCCC1CCCCN1C(=O)OCC(C)C (stereo not given)	97.4% (inactive)

SMILES	growth
COc1c(C)cnc(CSc2nc(-c3ccc(C)cc3)cn2-c2ccc(Cl)cc2)c1C	114% (inactive)
Cc1ccc(C2CC(c3cccc(Nc4ccncc4)c3)=Nc3c(N)nc(N)nc3N2)cc1 (stereo not given)	60.2% (inactive)
COCCN(C(=O)c1ccc(F)cc1F)c1c(N)n(Cc2ccccc2)c(=O)[nH]c1=O	87.8% (inactive)
COc1cc(-c2nn(C(C)(C)C)cc2-c2ccnc(NCCCNS(=O)(=O)c3ccccc3)n2)ccc1Cl	67.3% (inactive)
O=C(Cc1nc2cc(Cl)c(Cl)cc2nc1CC(=O)c1ccccc1)c1ccccc1	-55% (active)
Cc1c(C(=O)NCCC(=O)NO)sc2ncnc(Nc3ccc(NC(=O)Nc4cccc(C(F)(F)F)c4)cc3)c12	97.2% (inactive)
CNC(=O)c1cc(N2CCc3cc(NC(=O)Nc4ccc(Cl)c(Cl)c4)ccc32)ccn1	84.5% (inactive)
O=[N+]([O-])c1ccc(Nc2nc(NCCN3CCOCC3)ncc2[N+](=O)[O-])cc1	70.8% (inactive)
NS(=O)(=O)c1cc2c(cc1Cl)NC=NS2(=O)=O	108% (inactive)
Clc1ccc2oc3c(NCCCn4ccnc4)c4ccccc4nc3c2c1	51.6% (inactive)
O=C(O)c1ccc2c(c1)C(=O)N(Cc1ccccc1)C2=O	96.2% (inactive)
Fc1ccc2c(-c3cncn3CCc3ccccc3)c[nH]c2c1	74.6% (inactive)
O=C(NCc1ccc2c(c1)OCO2)NCC1CCCC(CNC(=O)NCc2ccc3c(c2)OCO3)C1 (stereo not given)	104% (inactive)
COC(=O)c1ccc(NC(=S)N2CCc3ccc([N+](=O)[O-])cc3C2)cc1O	94.2% (inactive)
C=C[C@]1(C)C=C2C(=O)[C@@]3(O)OC(=O)[C@@]4(CCCC(C)(C)[C@H]34)[C@@]2(O)CC1	-84.4% (active)
CCOc1ccc2cc(-c3nn(CC4CCN(C)CC4)c4ncnc(N)c34)ccc2c1	85.6% (inactive) and 42% (inactive)
C=CCc1c2c(c(OC)c3ccoc13)C(=O)/C(=C/c1ccccc1OC)O2	-3.89% (active)
c1ccc(CCc2ccccc2-c2cc(-c3ccccc3)on2)cc1	93.8% (inactive)
CC(C)CNCC(O)COc1ccc(C(C)(C)c2ccc(OCC(O)CNCC(C)C)cc2)cc1 (stereo not given)	62.5% (inactive)
